A short description of assay [1]: qHTS assay to identify small molecule antagonists of the estrogen receptor alpha (ER-alpha) signaling pathway using the BG1 cell line in the presence of 0.1 nM 17-beta-estradiol - cell viability counter screen (AID 1259241). Further: nearly all actives have a fitted effect of over 40% in size. Put shortly: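 The cell line endogenously expresses full-length ER-alpha and carries four EREs driving luciferase. Cells are cultured 5 days hormone-free, treated 22 hr with compounds and 0.1 nM estradiol, then viability is read by fluorescence.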
(Quantitative high-throughput screening tests each substance at several concentrations.)

A short description of assay [2]: qHTS assay to identify small molecule antagonists of the androgen receptor (AR) signaling pathway using the MDA cell line in the presence of 0.5 nM R1881 - cell viability counter screen (AID 1259242). Further: nearly all actives have a fitted effect of over 45% in size. Put shortly: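 Human breast carcinoma MDA-kb2 cells, cultured without CO2, receive compounds alongside 0.5 nM (final) R1881 agonist. After 16 hr at 37C, viability is taken as live-cell protease signal.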

The target of assay [3] is Androgen receptor (Homo sapiens) (UniProt P10275). The experiment in a line: qHTS assay to identify small molecule antagonists of the androgen receptor (AR) signaling pathway using the MDA cell line in the presence of 0.5 nM R1881 (AID 1259243). Further: nearly all actives have a fitted effect of over 50% in size. Further: potency means the concentration at half of the fitted maximal effect. In short, it runs like this: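 Cells: MDA-kb2 (MMTV-luc). Stimulus: 0.5 nM R1881. Time: 16 hr, 37C, no CO2. Detection: ONE-Glo luminescence after 30 min at RT.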

Assay [4] has as its target Estrogen receptor (Homo sapiens) (UniProt P03372). The experiment in a line: qHTS assay to identify small molecule antagonists of the estrogen receptor alpha (ER-alpha) signaling pathway using the BG1 cell line in the presence of 0.1 nM 17-beta-estradiol (AID 1259244). Further: nearly all actives have a fitted effect of over 50% in size. In short, it runs like this: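 Seeding of stripped-serum-adapted VM7Luc4E2 cells, 24 h attachment, compound transfer, then 0.1 nM final 17beta-estradiol; after 22 h incubation, ONE-Glo reagent and luminescence reading.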

A short description of assay [5]: qHTS assay to identify small molecule HDAC inhibitors (AID 1259364).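 Further: wild-type HCT-116 cells with endogenous class I/II HDAC activity; top concentration of the series differs between compounds; nearly all actives have a fitted effect of over 45% in size.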 In short, it runs like this:
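After a 2 hr compound incubation (37C, 5% CO2), HCT-116 cells seeded at 1,500/well the day before received HDAC-Glo reagent; signal read as luminescence after 30 min at room temperature.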

Assay [6] can be described thus: qHTS assay to identify small molecule HDAC inhibitors - cell viability counter screen (AID 1259365). Further: series mostly up to about 92 µM; nearly all actives have a fitted effect of over 50% in size. Put shortly: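 Viability readout: CellTiter-Glo luminescence. Wild-type HCT-116 cells, 2hr compound treatment following overnight attachment at 37 C.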
A short description of assay [7]: qHTS assay to identify small molecule agonists of the sonic hedgehog signaling (Shh) pathway - cell viability counter screen (AID 1259366). Further: nearly all actives have a fitted effect of over 50% in size. In short, it runs like this: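 Viability measured fluorometrically (CellTiter-Fluor, 1hr, 37C) in 3T3 Gli1-Luc reporter cells after 23hr compound exposure within a 24hr incubation at 37C/5% CO2.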
Assay [8] is described as follows: qHTS assay to identify small molecule antagonists of the sonic hedgehog signaling (Shh) pathway - cell viability counter screen (AID 1259367). Further: nearly all actives have a fitted effect of over 55% in size. In short, it runs like this: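 Tox21 library chemicals were tested on a Gli1-Luc NIH/3T3 clone (2,000 cells/well) stimulated by conditioned medium; viability was quantified as fluorescence from CellTiter-Fluor reagent added at 23 hr.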

Assay [9] in a line: qHTS assay to identify small molecule agonists of the sonic hedgehog signaling (Shh) pathway (AID 1259368; calls by dose curve;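 further: NIH/3T3-derived 3T3Gli1-Luc cells carrying a stable Gli1-driven firefly luciferase reporter; series mostly up to about 92 µM; nearly all actives have a fitted effect of over 15% in size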). Put shortly:
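Stable NIH/3T3 Gli1-Luc reporter clone; 24 hr cpd exposure after a 4 hr settling period; luminescence endpoint.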

Assay [10] can be described thus: qHTS assay to identify small molecule antagonists of the sonic hedgehog signaling (Shh) pathway (AID 1259369; calls by dose curve; further: nearly all actives have a fitted effect of over 45% in size; further: potency means the concentration at half of the fitted maximal effect). Put shortly:
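Gli1 transcriptional reporter (firefly Luc) in NIH/3T3 background, conditioned-medium activated. 24hr exposure, luminescence endpoint.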

Assay [11] is described as follows: qHTS assay to identify small molecule agonists of the androgen receptor (AR) signaling pathway in the presence of an antagonist - cell viability counter screen (AID 1259379).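 Further: MDA-kb2 human breast cancer cells carrying an MMTV luciferase reporter; series mostly up to about 92 µM; nearly all actives have a fitted effect of over 25% in size.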 Put shortly: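 Counter screen for cell viability run in parallel with the AR agonist-mode luciferase assay. MDA-kb2 cells were co-treated with nilutamide (3.0uM final) and compounds, then incubated 16 hr at 37C, and CellTiter-Fluor fluorescence was measured.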

A short description of assay [12]: qHTS assay to identify small molecule agonists of the estrogen receptor beta (ER-beta) signaling pathway - cell viability counter screen (AID 1259380). Further: nearly all actives have a fitted effect of over 30% in size. Further: potency means the concentration at half of the fitted maximal effect. Put shortly:
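In this qHTS counter screen, HEK293T cells carrying an ER-beta/UAS beta-lactamase reporter, grown in 2% charcoal-stripped FBS, received compound for 16 hr; ATP-based CellTiter-Glo luminescence was then read after 30 min at room temperature.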

In assay [13] the target is Androgen receptor (Homo sapiens) (UniProt P10275). The experiment in a line: qHTS assay to identify small molecule agonists of the androgen receptor (AR) signaling pathway in the presence of an antagonist (AID 1259381; calls by dose curve; further: nearly all actives have a fitted effect of over 15% in size). In short, it runs like this: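 AR antagonist background: nilutamide 3.0uM final. Cell line: MDA-kb2, MMTV-driven luciferase, responsive to both AR and GR. Exposure 16hr, 37C, no CO2; ONE-Glo luminescence.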

Assay [14] in a line: qHTS assay to identify small molecule antagonists of the estrogen receptor beta (ER-beta) signaling pathway - cell viability counter screen (AID 1259382). Further: series mostly up to about 92 µM; nearly all actives have a fitted effect of over 55% in size. Put shortly: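 HEK293T ER-beta-UAS-bla, 2% charcoal-stripped FBS; compounds + 1nM E2 16 hr 37C; CellTiter-Glo luminescence, 30 min RT.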
Assay [15] addresses Estrogen receptor (Homo sapiens) (UniProt P03372). The assay can be described thus: qHTS assay to identify small molecule agonists of the estrogen receptor alpha (ER-alpha) signaling pathway in the presence of an antagonist (AID 1259383; calls by dose curve; further: top concentration of the series differs between compounds; nearly all actives have a fitted effect of over 15% in size). Put shortly:
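ER-alpha agonism measured under antagonist challenge: 10.0nM ICI-182,780 (final) plus compound, 15 concentrations, 22hr, VM7Luc4E2 ERE-luciferase cells. Read by luminescence.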

The nature of assay [16]: qHTS assay to identify small molecule agonists or antagonists of the thyroid stimulating hormone receptor (TSHR) signaling pathway - wild type cell line counter screen (AID 1259384; calls by dose curve). In short, it runs like this:
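Wild-type Hek293 cells, 800/well, 18 h at 37C, then compound with Ro20-1724 for 30 min RT. cAMP by HTRF (cAMP-d2/anti-cAMP cryptate), 1 h RT, fluorescence read. 15 concentrations, triplicates.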

Assay [17] addresses Thyrotropin receptor (Homo sapiens) (UniProt P16473). The experiment in a line: qHTS assay to identify small molecule antagonists of the thyroid stimulating hormone receptor (TSHR) signaling pathway (AID 1259385; calls by dose curve; further: nearly all actives have a fitted effect of over 20% in size). In short, it runs like this: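 TSHR-HEK293 cells (800/well) plated 18 h, then compounds with Ro20-1724 and TSH at 1.5 ng/mL final, 30 min at room temperature. cAMP quantified by HTRF (cAMP-d2/anti-cAMP-cryptate, 1 h); 15 concentrations in triplicate.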

A short description of assay [18]: qHTS assay to identify small molecule phospholipidosis (PLD) inducers (AID 1259344; active means well fitted curve in the direction sought with a large enough effect; an effect the other way counts as inactive or inconclusive). In short, it runs like this:
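Image-based: LipidTOX Red pit count/intensity per well and per cell; HepG2, 24 h compound at 37 C, PFA fixation, Hoechst counterstain.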

For assay [19], the target named is Estrogen receptor beta (Homo sapiens) (UniProt Q92731). The assay can be described thus: qHTS assay to identify small molecule agonists of the estrogen receptor beta (ER-beta) signaling pathway (AID 1259377; active means well fitted activation curve with a large enough effect in the signal ratio in the repeat runs, not every such curve was filed as active; the % refers to the signal ratio). In short, it runs like this:
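A UAS-controlled beta-lactamase reporter in ER-beta-UAS-bla HEK293T cells reports receptor activation. Compounds act for 16 hr at 37C in 2% charcoal-stripped serum, and a FRET substrate is read by fluorescence after 2 hours.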

Assay [20] shares this target. The experiment in a line: qHTS assay to identify small molecule antagonists of the estrogen receptor beta (ER-beta) signaling pathway (AID 1259378; active means well fitted inhibition curve with a large enough effect in the signal ratio in the repeat runs, not every such curve was filed as active; the % refers to the signal ratio). Put shortly: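 ER-beta-UAS-bla HEK293T cells in 2% charcoal-stripped FBS medium treated with compound plus 1nM final 17-beta-estradiol for 16 hr at 37C. Beta-lactamase reporter read by FRET substrate fluorescence after 2 hours at room temperature.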

Records with an inconclusive call do not appear. The source made the active and inactive calls. Unless noted, the call rests on the fitted dose curve; in most records, active means well fitted curve in the direction sought with a large enough effect in the repeat runs; inconclusive means weak or mixed curves; inactive means no such curve, though single readings can be large; an effect the other way counts as inactive or inconclusive.

Androgen receptor (Homo sapiens), sequence (P10275 whole entry, looked up): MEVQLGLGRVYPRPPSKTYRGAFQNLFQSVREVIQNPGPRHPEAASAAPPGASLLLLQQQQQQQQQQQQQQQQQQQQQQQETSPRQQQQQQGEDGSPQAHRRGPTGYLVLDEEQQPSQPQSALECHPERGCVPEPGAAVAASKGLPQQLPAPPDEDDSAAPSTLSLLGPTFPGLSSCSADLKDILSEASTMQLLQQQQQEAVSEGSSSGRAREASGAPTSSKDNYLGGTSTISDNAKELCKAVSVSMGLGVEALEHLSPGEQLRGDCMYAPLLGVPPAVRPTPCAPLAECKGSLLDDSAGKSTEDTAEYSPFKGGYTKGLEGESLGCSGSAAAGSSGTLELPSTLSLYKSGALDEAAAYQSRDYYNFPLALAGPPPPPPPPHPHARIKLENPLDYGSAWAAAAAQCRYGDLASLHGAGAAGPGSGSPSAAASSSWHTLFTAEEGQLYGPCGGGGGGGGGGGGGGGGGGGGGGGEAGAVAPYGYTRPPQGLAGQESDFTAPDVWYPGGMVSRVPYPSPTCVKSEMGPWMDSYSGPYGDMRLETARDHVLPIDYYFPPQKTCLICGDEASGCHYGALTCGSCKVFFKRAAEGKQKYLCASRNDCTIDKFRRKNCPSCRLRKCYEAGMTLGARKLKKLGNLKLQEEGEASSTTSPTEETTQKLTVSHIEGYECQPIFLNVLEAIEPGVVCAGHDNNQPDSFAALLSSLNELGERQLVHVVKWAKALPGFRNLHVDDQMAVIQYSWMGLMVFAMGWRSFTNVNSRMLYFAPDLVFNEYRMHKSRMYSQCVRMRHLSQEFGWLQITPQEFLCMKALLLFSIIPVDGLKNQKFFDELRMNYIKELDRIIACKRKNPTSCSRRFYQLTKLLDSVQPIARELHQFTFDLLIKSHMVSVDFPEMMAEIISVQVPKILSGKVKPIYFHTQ
Thyrotropin receptor (Homo sapiens), sequence (P16473 whole entry, looked up): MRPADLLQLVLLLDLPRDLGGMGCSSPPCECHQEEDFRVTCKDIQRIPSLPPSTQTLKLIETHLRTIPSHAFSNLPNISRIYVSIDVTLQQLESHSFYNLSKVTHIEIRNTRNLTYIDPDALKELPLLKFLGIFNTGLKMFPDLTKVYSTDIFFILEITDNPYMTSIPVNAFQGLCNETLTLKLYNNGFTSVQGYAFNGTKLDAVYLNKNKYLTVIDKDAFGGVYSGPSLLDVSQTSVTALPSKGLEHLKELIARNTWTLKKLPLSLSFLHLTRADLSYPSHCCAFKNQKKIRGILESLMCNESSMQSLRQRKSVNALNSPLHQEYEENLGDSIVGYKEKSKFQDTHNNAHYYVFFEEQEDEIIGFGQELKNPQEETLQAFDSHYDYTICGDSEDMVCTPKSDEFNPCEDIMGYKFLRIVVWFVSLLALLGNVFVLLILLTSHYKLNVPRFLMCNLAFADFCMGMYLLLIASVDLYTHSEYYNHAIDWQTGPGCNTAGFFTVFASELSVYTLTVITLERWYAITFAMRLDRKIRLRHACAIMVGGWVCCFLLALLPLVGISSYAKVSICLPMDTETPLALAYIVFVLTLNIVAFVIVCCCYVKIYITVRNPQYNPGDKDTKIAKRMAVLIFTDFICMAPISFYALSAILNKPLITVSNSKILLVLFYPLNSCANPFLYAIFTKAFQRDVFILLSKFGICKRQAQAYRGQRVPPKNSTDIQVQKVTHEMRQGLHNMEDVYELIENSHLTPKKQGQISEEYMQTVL
Estrogen receptor beta (Homo sapiens), sequence (Q92731 whole entry, looked up): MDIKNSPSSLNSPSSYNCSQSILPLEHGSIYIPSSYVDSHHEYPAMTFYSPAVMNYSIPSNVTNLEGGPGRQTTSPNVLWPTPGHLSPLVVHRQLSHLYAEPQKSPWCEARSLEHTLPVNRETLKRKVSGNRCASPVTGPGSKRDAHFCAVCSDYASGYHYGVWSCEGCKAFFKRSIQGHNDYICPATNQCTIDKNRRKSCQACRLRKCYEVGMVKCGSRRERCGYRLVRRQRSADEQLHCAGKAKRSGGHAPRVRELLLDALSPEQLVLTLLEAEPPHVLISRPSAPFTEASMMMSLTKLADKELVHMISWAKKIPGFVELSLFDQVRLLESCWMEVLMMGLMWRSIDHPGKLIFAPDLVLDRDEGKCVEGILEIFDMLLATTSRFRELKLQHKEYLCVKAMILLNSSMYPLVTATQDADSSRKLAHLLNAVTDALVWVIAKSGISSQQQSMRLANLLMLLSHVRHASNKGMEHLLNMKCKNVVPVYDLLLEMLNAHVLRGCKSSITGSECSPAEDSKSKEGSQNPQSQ
Estrogen receptor (Homo sapiens), sequence (P03372 whole entry, looked up): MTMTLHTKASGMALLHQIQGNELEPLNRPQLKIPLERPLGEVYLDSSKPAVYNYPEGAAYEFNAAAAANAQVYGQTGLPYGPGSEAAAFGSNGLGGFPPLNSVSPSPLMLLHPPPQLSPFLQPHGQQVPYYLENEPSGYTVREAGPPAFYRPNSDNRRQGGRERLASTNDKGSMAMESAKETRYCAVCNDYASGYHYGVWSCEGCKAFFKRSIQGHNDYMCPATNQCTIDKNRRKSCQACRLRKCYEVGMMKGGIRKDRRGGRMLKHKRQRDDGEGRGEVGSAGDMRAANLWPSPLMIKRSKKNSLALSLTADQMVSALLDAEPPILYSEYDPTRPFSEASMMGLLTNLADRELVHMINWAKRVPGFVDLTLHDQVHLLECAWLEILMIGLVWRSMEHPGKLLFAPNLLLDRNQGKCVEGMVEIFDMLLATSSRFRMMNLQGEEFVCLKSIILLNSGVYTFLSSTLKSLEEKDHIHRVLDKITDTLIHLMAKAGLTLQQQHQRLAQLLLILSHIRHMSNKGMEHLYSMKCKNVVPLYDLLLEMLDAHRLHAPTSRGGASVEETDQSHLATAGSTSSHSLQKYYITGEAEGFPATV

Turning to `O=C(Cl)c1ccc(Cl)cc1`, the Potency entry in assay [1], in [2], in assay [3], in assay [4], in assay [5] and in [6] was “inactive” each time. Further, the Potency result in [7], in assay [8], in [9], in [10], in [11] and in assay [12] was “inactive” throughout. The Potency result in assay [13], in assay [14], in assay [15] and in assay [17] was “inactive” throughout. Besides, in assay [16], the outcome was inactive.

Regarding `CCN(CC)c1c([N+](=O)[O-])cc(C(F)(F)F)c(N)c1[N+](=O)[O-]`, the Potency entry in assay [1], in assay [2], in [5], in [6], in assay [7] and in [8] was “inactive” throughout. The Potency result in assay [9], in assay [11], in assay [13], in assay [14] and in assay [15] was “inactive” in each case. Also, the Potency in assay [3] was 27.3 µM (active); in assay [10] it was 9.69 µM (active). For the same molecule, the outcome in [16] was inactive.

With `Cc1c(Cl)c(=O)oc2cc(OP(=O)(OCCCl)OCCCl)ccc12`, the Potency entry in [1], in assay [2], in [4], in [18], in [5] and in assay [6] was “inactive” throughout. For the same molecule, the Potency result in assay [8], in [9], in assay [19], in assay [12], in assay [14] and in assay [15] was “inactive” in each case. In assay [16], the call was inactive.

For the molecule `ClC1=C(Cl)[C@]2(Cl)[C@H]3[C@H]([C@H]4C=C[C@H]3C4)[C@@]1(Cl)C2(Cl)Cl`, the Potency entry in assay [1], in assay [2], in assay [4], in assay [5], in [6] and in assay [7] was “inactive” each time. Further, the Potency result in assay [8], in [9], in [10], in assay [11], in assay [12] and in assay [14] was “inactive” each time. Besides, the Potency result in assay [15] and in [17] was “inactive” throughout. Further, the molecule was classed as inactive in assay [16].

`CC(C)N1C(=O)N(c2ccccc2)CSC1=NC(C)(C)C`: the Potency entry in assay [1], in assay [2], in [5], in assay [6], in assay [7] and in assay [8] was “inactive” in each case. The Potency entry in [9], in [11], in assay [13] and in assay [15] was “inactive” each time. Further, the Potency in [3] and in assay [12] was 54.5 µM (active) each time. Moreover, the molecule was called inactive in assay [16].

Take `C=CC(=O)N(C)C`: the Potency entry in [1], in assay [2], in assay [4], in assay [5], in assay [6] and in [7] was “inactive” throughout. Moreover, the Potency result in [8], in assay [9], in [10], in assay [19], in assay [11] and in [12] was “inactive” throughout. In addition, the Potency entry in assay [14], in assay [15] and in assay [17] was “inactive” in each case. The result in [16] was inactive.

As for `Clc1ccc(-c2ccccc2)cc1`, the Potency entry in [1], in assay [2], in assay [4], in assay [5], in assay [6] and in [7] was “inactive” throughout. Further, the Potency entry in assay [8], in assay [9], in [10], in [19], in [20] and in assay [11] was “inactive” each time. Besides, the Potency result in assay [12], in [14], in assay [15] and in [17] was “inactive” throughout. Moreover, the result in assay [16] was inactive.

Turning to `ClCCN1CCOCC1`, the Potency result in [1], in [2], in assay [4], in assay [5], in assay [6] and in [7] was “inactive” throughout. Also, the Potency entry in [8], in [9], in [10], in assay [19], in assay [20] and in assay [11] was “inactive” in each case. Moreover, the Potency result in assay [12], in assay [14], in assay [15] and in assay [17] was “inactive” each time. Besides, the result in assay [16] was inactive.

Values taken from PubChem BioAssay (Tox21).
